Structures are written as SMILES. Among all 69,000 compounds or so, about 8,600 (12%) showed an effect of 50% or more. The sample as a whole holds a higher share of strong results than the screen did.

This assay relates to Plasmodium berghei. The experiment in a line: Screen against P. berghei liver stage (PbLuc), transformed with Luciferase, at 10uM. The class given is functional, HepG2. The following applies: tested at 10 uM.
`CS(=O)(=O)N(Cc1ccon1)c1cccc(Br)c1`: the INHIBITION is listed as -11.9%.
In the case of `COc1cccc(C(=O)NC(c2ccccn2)C2CCC(CN)CC2)c1` (stereo not drawn), the INHIBITION was 41.2%.
As for `COc1ccccc1C1(CNC(=O)NCc2noc(C)n2)CC1`, the INHIBITION came out at 4.66%.
Consider `N#Cc1cnc2ccccc2c1N1CCN(C(=O)C2CCC2)CC1`, for which the INHIBITION is 90.6%.
As for `O=C([C@H]1CCCO1)N1Cc2nccn2CC(COc2cccnc2)C1` (stereo partly drawn), the INHIBITION came to -30%.
Regarding `O=C1[C@H]2CN(Cc3ccncc3)C[C@H]2CN1c1ccsc1`, the INHIBITION was 15.9%.
The result for `CCS(=O)(=O)c1ncc(CN2CCN(C)CC2)n1CCc1ccccc1` reads 38.7%; that for `CSc1nc(N)cc(N2C[C@H]3CC[C@@H](C2)N(CC2CC2)C3=O)n1`, -65%.
Turning to `Cn1cc(NC(=O)c2cccc(Cl)c2)c(=O)n(C)c1=O`, the INHIBITION was found to be 56.1%.
The result for `COCCN(Cc1cnn(C)c1)C(=O)C1CCN(C2CCCCC2)CC1` reads 36.7%.
The result for `Cc1cc(O)nc(C2CCCN(Cc3ccncc3)C2)n1` (stereo not drawn) reads 27.3%; that for `O=C(NCC1CCS(=O)(=O)C1)N1CCN(c2cnccn2)CC1` (stereo not drawn), 50.3%.
For `c1ccc(NCc2cn3c(n2)CN(Cc2cccnc2)CC3)nc1`, the INHIBITION is reported as 38.7%.
The result for `CC(C)n1ccnc1C1CCN(c2nccc(C(F)(F)F)n2)CC1` reads 11.5%.
Consider `CC(C)Nc1ncnc2c1CCN(C(=O)Cc1cccs1)CC2`, for which the INHIBITION was 21.8%.
With `Cn1cc(-c2nc(C(=O)N3CCCC3Cn3cccn3)cs2)cn1` (stereo not drawn), the INHIBITION came out at 40.2%.
Take `Cn1c(N2CC[C@H](O)C2)nc2cc(C(N)=O)ccc21`: the INHIBITION is 14.3%.
The result for `Cc1ccc([C@]2(O)CC[C@H]3CN(Cc4cccc(Cl)c4Cl)C[C@H]32)nc1` reads 62%.
For `COc1ccc2c(c1)CC(NCc1cccc(NC(C)=O)c1)CC2` (stereo not drawn), the INHIBITION turned out to be 59.1%.
Next, `CCN(C(=O)Nc1nncs1)C(C)c1cccc(OC)c1` (stereo not drawn): -5.22%.
Regarding `COCC(C)NC(=O)c1sccc1-n1cnnn1` (stereo not drawn), the INHIBITION came out at 36.5%.
For the molecule `Cc1ccc(CN2Cc3cnn(C)c3C(COCC3CC3)C2)o1` (stereo not drawn), the INHIBITION came to 54.4%.
For `O=C1CSC(C(F)(F)F)c2c(O)nn(C3CCCC3)c2N1` (stereo not drawn), the INHIBITION is 13.1%.
Consider `CC(C)(C)c1noc(-c2ccnc(-n3cnc(C(=O)O)c3)c2)n1`, for which the INHIBITION worked out at -6.73%.
`CC(C)(O)CN1CCN(C(=O)c2cccc(CC#N)c2)CC1`: the INHIBITION is on record as -9.76%.
Next, `CC1(C(=O)N2CCOCC2)CN(Cc2cccnc2)CCO1` (stereo not drawn): 2.71%; `NCc1cnn(-c2ccccc2C(=O)NCCc2ccncc2)c1`: 8.72%.
Next, `Cc1cc(C(=O)NC(C)Cc2cccc(Cl)c2)n(C)n1` (stereo not drawn): 18.6%.
On to `Cn1ccc(C(=O)NC2CCN(c3ncccn3)CC2)cc1=O`, for which the INHIBITION turned out to be 18.4%.
Consider `Cc1nn(C)c(C)c1C1CCCN1C(=O)CCCNc1ncccn1` (stereo not drawn), for which the INHIBITION was determined as -16%.
With `CCCOc1ccc2ccccc2c1CN1CC[C@@]2(O)CCNC[C@H]2C1`, the INHIBITION was 5.41%.
The result for `CN(C)C(=O)c1c[nH]nc1-c1ccc(CNC(=O)c2cnccn2)cc1` reads 0.5%.
As to `Cc1nc(CN2C[C@@H](NS(=O)(=O)N(C)C)[C@H](C(C)C)C2)cs1`, the INHIBITION was 38.3%.
The result for `Cc1nnc2ccc(N3CCC(C(=O)Nc4nccs4)CC3)nn12` reads 39.3%.
The result for `Cc1cccc(NC(=O)C2CCCN2C(=O)c2ccco2)c1C` (stereo not drawn) reads 72.5%.
Take `CC(C)NC(=O)c1cc2c(s1)CCN2C(=O)CN(C)C`: the INHIBITION was 8.67%.
As for `CN(C)S(=O)(=O)N1C[C@@H]2COC[C@]2(COc2ccccn2)C1`, the INHIBITION was 11.5%.
Regarding `COc1cccc(CSC=C2Nc3ccccc3S(=O)(=O)N2)c1`, the INHIBITION is listed as 27.7%.
For the molecule `Cc1nc(C)n(CC2CCCN(c3ccnc(-c4ccccc4)n3)C2)n1` (stereo not drawn), the INHIBITION came out at 26.6%.
Take `O=C(Nc1ccc2c(ccn2CCN2CCOCC2)c1)c1ccccn1`: the INHIBITION was determined as -4.15%.
For the molecule `CC(C)CCN1CCCC(Cn2cc(CCO)nn2)C1` (stereo not drawn), the INHIBITION is reported as 6.69%.
In the case of `CN(C)CCn1c([C@H]2CCCO2)cc2cccnc21`, the INHIBITION is reported as 56.8%.
Turning to `Nc1nccnc1CC1CCCN(Cc2c[nH]c3ccccc23)C1` (stereo not drawn), the INHIBITION stood at 24.8%.
Next, `CN(C)c1ccc(CNc2cncc(-n3cccn3)n2)cc1`: 49.6%; `CNc1ncc(CN(C)C(=O)c2cccc(Cn3cccn3)c2)cn1`: 18.5%.
On to `CNC(=O)NC(=O)CCN1CCCC1c1nc(C2CCCCC2)co1` (stereo not drawn), for which the INHIBITION came to -11.3%.
In the case of `CC(C)(C)n1cc(CNc2ccc(CNS(C)(=O)=O)cc2)cn1`, the INHIBITION is given as 74.4%.
For `c1nc(CN2CCCC(Cc3ccc(NC4CCCC4)nn3)C2)c[nH]1` (stereo not drawn), the INHIBITION amounted to 13.7%.
For the molecule `CN(C)C(=O)CN1CCC2(CCCN(Cc3cccnc3)C2)C1=O` (stereo not drawn), the INHIBITION was 72.9%.
`CN1CCN(Cc2ccccc2CNC(=O)c2ccc(Br)cc2F)CC1`: the INHIBITION turned out to be 30.8%.
On to `Cc1occc(=O)c1OCc1noc(C(=O)NC2CCCC2)n1`, for which the INHIBITION was found to be 6.67%.
As for `O=C(CCN1C(=O)CC2(CCCC2)C1=O)NCCc1nccs1`, the INHIBITION was 20%.
For the molecule `NC(=O)[C@@H]1Cc2ccccc2N1C(=O)C1CC(c2ccccc2)=NO1` (stereo partly drawn), the INHIBITION is given as -13.6%.
